PubChem BioAssay (NCI)
Compounds without any hit were thinned out: in the full panel of roughly 83,000, 20% have a hit.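 Note: values are percent growth. 100 is the growth of untreated cells, values between 100 and 0 indicate rising inhibition; between -100 and 0 indicates cell death.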 A number with no mark means an inactive call. The source made the active and inactive calls. The calls were made as follows: active = growth percent below 10; inactive = the rest.

System: HL-60(TB) leukemia
Test: NCI-60 one-dose screen, 48 h (100 = growth as untreated, 0 = no growth, -100 = all killed)
Conditions: 10 µM unless noted

Row | Structure (SMILES) | growth
1 | N#Cc1cc(-c2nc3ccccc3s2)c(=O)n(NS(=O)(=O)c2ccccc2)c1N | 103%
2 | COc1ccc2c(c1)c(=O)oc1c(C)c(OCC(C)=O)ccc12 | 110%
3 | COC[C@H](C)n1c(C2CCOCC2)nc2cnc3cc(-c4c(C)noc4C)c(OC)cc3c21 | 31.5%
4 | CCOC(=O)C/C(=N\Nc1cc(=O)[nH]c2ccc(C)cc12)C(=O)OCC | 92%
5 | Cc1ccc(C(=O)c2ccccc2)c(C)c1 | 115%
6 | O=C(NS(=O)(=O)c1ccc2ccccc2c1)n1cc(-c2ccncc2)c(-c2ccc(Cl)c(O)c2)n1 | 43.3%
7 | CS(=O)(=O)c1ccc(-c2cnc3ccc(-c4cccc(S(C)(=O)=O)c4)nn23)cc1 | 16.6%
8 | CCCCC[C@H]1C/C=C2/C(=O)C=C[C@@H]2C/C=C\CCCC(=O)O1 | 4.48% (active)
9 | O=C(Nc1nc(-c2ccc(Cl)cc2)nc2c1sc(=S)n2-c1ccccc1)C(F)(F)F | 69.2%
10 | COc1ccc2c(c1)C(=O)/C(=C/c1ccc(OCC(=O)Nc3nccs3)cc1)O2 | -84.2% (active)
11 | COc1ccc(-c2nc3sccn3c2-c2ccnc(S(C)(=O)=O)n2)cc1 | 55.4%
12 | COc1cc(CCCO)c(OC)c(OC)c1OC | 98.4%
13 | NCCCn1c2c(c3cc(-c4ccn[nH]4)ccc3c1=O)C(=O)c1ccccc1-2 | 39.6%
14 | Cc1nn(-c2cc(=O)[nH]c3ccccc23)c(N)c1C#N | 102%
15 | Cc1ccc(S(=O)(=O)N(CCc2ccc(Cl)cc2)S(=O)(=O)c2ccc(C)cc2)cc1 | 85.3%
